# The supplement of paper PMC7858590
# Tested on: human monocyte-derived macrophages (polarized)
# Experiment: cell shape (eccentricity) Z-score vs DMSO control; higher = more elongated, M2-like morphology
# Details: 5 µM; 24 h; macrophage state: M1-polarized (IFNg + TNFa), cytokines present during treatment
# Procedure: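 Primary-screen hits were rescreened on polarized hMDMs with the differentiating cytokines (IL-4 + IL-13 or IFNg + TNFa) kept in the medium during treatment with compound at 5 uM for 24 h. The eccentricity Z-score vs DMSO wells is averaged over experiments.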
row,SMILES,cell shape (Z-score)
1,CN(C)C(=S)SSC(=S)N(C)C,-4.6
2,CN1[C@@H]2CC[C@H]1C[C@@H](OC(c1ccccc1)c1ccccc1N)C2 (stereo partly drawn),-3.5
3,Clc1ccc(C2=CCCC3CCC2N3)cn1 (stereo not drawn),9.06
4,Clc1ccc(C(OCCN2CCCCC2)c2ccccc2)cc1 (stereo not drawn),-5.91
5,c1cc2c(c(N3CCNCC3)c1)OCCO2,-7.3
6,COc1cc2c(c(OC)c1OC)-c1ccc(OC)c(=O)cc1[C@@H](NC(C)=O)CC2,3.12
7,CC[C@@H]1/C=C/C=C/C[C@H](C)[C@H](O)[C@](C)(O)C(=O)[C@H](C)[C@@H](O)[C@H](C)C(=O)[C@H](C)[C@@H](O)[C@H](C)/C=C/C(=O)O[C@H]2[C@@H](C)[C@@H](CC1)O[C@@]1(CC[C@@H](C)[C@@H](C[C@H](C)O)O1)[C@@H]2C,-9.34
8,CCN1C[C@]2(COC)CC[C@H](OC)[C@]34C1[C@H]([C@H](OC)[C@H]23)[C@@]1(OC(C)=O)C[C@H](OC)[C@]2(O)C[C@@H]4[C@@H]1[C@H]2OC(=O)c1ccc(OC)cc1,-6.97
